Experimental data published in PubChem BioAssay (NCATS).
Records with an inconclusive call do not appear. A number with no mark means an inactive call. Calls of active or inactive are those of the source. Calls come from the whole dose curve; as a rule, active = well fitted cell-killing curve with a large enough effect; inconclusive = small, poorly fitted or top-dose-only effect; inactive = flat fitted curve, though single readings scatter.

Experiment: Cellular viability qHTS for adrenocortical cancer (ACC) cell line SW-13 (AID 1963989); note: nearly all actives have a fitted effect of over 65% in size;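 for activity (max response): cells grown in serum-free medium with ITS supplement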
Conditions: SW-13 ACC cells viability, CellTiter-Glo, 48 h; activity (max response): active compounds read low
In short: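 SW-13 cells in ITS-supplemented serum-free DMEM were plated overnight, then exposed for 48 h at 37C to compound titrations (up to 46 uM final). Viability was read by CellTiter-Glo luminescence; four-parameter logistic fits gave IC50 and efficacy.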
% is set by controls: 0 for no effect and ±100 for the full control effect; potency is the fitted concentration of half-maximal effect.

| Structure (SMILES) | activity (max response) [%] | Potency |
| --- | --- | --- |
| Cn1cc(-c2nc(N[C@@H]3CCCC[C@@H]3N)c(F)c3c2C(=O)NC3)cn1 | 8.72 |  |
| CC(C)n1c(/C=C/[C@@H](O)C[C@@H](O)CC(=O)O)c(-c2ccc(F)cc2)c2ccccc21 | 5.25 |  |
| COc1ccc2nc(NC(=O)Nc3ccccc3)sc2c1 | -20 |  |
| CC(C)n1c(/C=C/[C@H](O)C[C@H](O)CC(=O)O)c(-c2ccc(F)cc2)c2ccccc21 |  | 17.8 µM (active) |
| C/C(O)=C(\C#N)C(=O)Nc1ccc(C(F)(F)F)cc1 | -8.43 |  |
| Cc1cc(O)c(-c2ccc([C@@H](C)CN)cc2)c2c1[nH]c(=O)c1sccc12 | -7.01 |  |
| CCc1nn(CCCN2CCN(c3cccc(Cl)c3)CC2)c(=O)n1CCOc1ccccc1 |  | 14.6 µM (active) |
| CONC(=O)Nc1ccc(-c2sc3c(c2CN(C)C)c(=O)n(-c2ccc(OC)nn2)c(=O)n3Cc2c(F)cccc2F)cc1 | -5.64 |  |
| CC1Cc2ccccc2N1C(=O)Cc1nc(N2CCOCC2)cc(=O)[nH]1 (stereo not given) | -14.8 |  |
| O=C(CCN1CCN2CCCC2C1)N1c2ccccc2Sc2ccc(Cl)cc21 (stereo not given) | -13.8 |  |
| CNCCCN1c2ccccc2CCc2ccccc21 |  | 20.6 µM (active) |
| OC1CCC(Oc2cccc3cnc(Nc4ccc5nc[nH]c5c4)nc23)CC1 (stereo not given) |  | 7.94 µM (active) |
| NS(=O)(=O)c1cc(C(=O)NN2C[C@H]3[C@H]4CCC(C4)[C@H]3C2)ccc1Cl | -7.57 |  |
| Cc1cc(O)c2c(O)c3c(O)cccc3cc2c1 | -2.49 |  |
| CC(C)(C)CC(=O)OCC(=O)[C@@]1(O)CC[C@H]2[C@@H]3CCC4=CC(=O)C=C[C@]4(C)[C@H]3[C@@H](O)C[C@@]21C | -10.9 |  |
| CCCCCCCCCCCCCCCCCCNC(=O)OC1CCN(C(=O)OC[C@H](COC(=O)N(Cc2cccc[n+]2CC)C(=O)c2ccccc2OC)OC)CC1 |  | 7.31 µM (active) |
| C[C@H](Nc1ncnc2nc[nH]c12)c1cc2ccc(F)cc2nc1-c1ccccn1 | -8.13 |  |
| CCOc1ccc2nc(S(N)(=O)=O)sc2c1 | -20.8 |  |
| O=C(CCNC(=O)c1ccc(OC(F)(F)F)cc1)N[C@@H]1CCCc2ccccc21 | -26.4 |  |
| CN1CC[C@@H](NC(=O)Nc2ccc(C#N)cc2)C[C@@H]1c1nc2ccccc2[nH]1 | -1.78 |  |

| Structure (SMILES) | activity (max response) [%] | Potency |
| --- | --- | --- |
| CCCCC1C(=O)N(c2ccccc2)N(c2ccccc2)C1=O | -21.3 |  |
| CC(C)OC(=O)c1cc2c(OCC(O)CNC(C)(C)C)cccc2[nH]1 (stereo not given) | -10.4 |  |
| CN1CCCCC1CCN1c2ccccc2Sc2ccc(S(C)=O)cc21 (stereo not given) | -6.63 |  |
| CC(C)c1c(-c2ccccc2)nc2c(C#N)c[nH]n2c1=O | -8.31 |  |
| CC(C)=CCC/C(C)=C/CC/C(C)=C/CSc1ccccc1C(=O)O | -19.3 |  |
| CC(=O)Oc1ccc(C2(c3ccc(OC(C)=O)cc3)C(=O)Nc3ccccc32)cc1 | -6.19 |  |
| CCc1cnn2c(NCc3ccc[n+]([O-])c3)cc(N3CCCC[C@H]3CCO)nc12 |  | 0.0355 µM (active) |
| Cn1ncc(Cl)c1-c1cc(C(=O)N[C@H](CN)Cc2cccc(F)c2)sc1Cl | -8.31 |  |
| Cc1nc(C2CCCCC2)c(-c2ccc(S(N)(=O)=O)c(F)c2)o1 | 16 |  |
| CCCC(C(=O)OCCN(CC)CC)(c1ccccc1)c1ccccc1 |  | 20.6 µM (active) |
| CCOC(=O)Nc1ccc2c(c1)N(C(=O)CCN1CCOCC1)c1ccccc1S2 | -13.5 |  |
| CC1=C(C(=O)OC(C)C)C(c2cccc([N+](=O)[O-])c2)C(C(=O)OC2CN(C(c3ccccc3)c3ccccc3)C2)=C(N)N1 (stereo not given) | -4.04 |  |
| C[C@]12CC[C@@H]3c4ccc(O)cc4CC[C@H]3[C@@H]1CCC2=O | -14.1 |  |
| COc1ccc(Oc2cc(NCCC(F)(F)F)c3ncc(-c4ccc(C(=O)NC5CC5)c(C)c4)n3n2)c(F)c1F | -17.7 |  |
| Cc1ccc(N)cc1O | 2.63 |  |
| CCCCCOc1ccc(C2SC(=O)NC2=O)cc1OCC (stereo not given) | -6.25 |  |
| CC(=O)Nc1ccc(S(=O)(=O)Nc2ccc([N+](=O)[O-])cc2)cc1 | 3.97 |  |
| C[C@]12CC[C@H]3[C@@H](CCC4=CC(=O)CC[C@@]43C)[C@@H]1CC[C@@H]2C(=O)CO | -8.44 |  |
| Cc1c(Cl)cccc1Nc1ccccc1C(=O)O | -8.75 |  |
| Cc1ccc(C(=O)Oc2ccc(C(O)CNC(C)(C)C)cc2OC(=O)c2ccc(C)cc2)cc1 (stereo not given) | -16 |  |
